# Results filed as inconclusive are left out. Active and inactive are the calls of the source. The call rests on the fitted dose curve; in most records, active means well fitted activation curve with a large enough effect; inconclusive means small, poorly fitted or top-dose-only effect; inactive means flat fitted curve, though single readings scatter.
# Assay: qHTS assay to identify small molecule phospholipidosis (PLD) inducers (AID 1259344)
# Conditions: HepG2 phospholipidosis, LipidTOX Red imaging, 24 h; series mostly up to 38.3 µM; PLD induction: at the top concentration
# In short: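 Phospholipidosis is scored by imaging LipidTOX-stained pits in HepG2 cells exposed to compound for 24 h at 37 C; pit counts and integrated intensities per well and per cell serve as outputs.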
# On the % scale 0 is the no-effect control and ±100 the full control effect.
Compound,PLD induction,Potency
COC1[C@@H](O[C@@H]2O[C@H](C)[C@@H](O[C@H]3C[C@@](C)(O)[C@H](OC(=O)CC(C)C)[C@H](C)O3)[C@H](N(C)C)[C@H]2O)[C@@H](CC=O)C[C@@H](C)[C@@H](O)/C=C/C=C/C[C@@H](C)OC(=O)C[C@H]1OC(C)=O (some centres undefined),0.0827% [at 15.5 µM] (inactive),–
CCc1ncnc2cc(OC)c(OC)cc12,-0.157% (inactive),–
CC12CCC(C1)C(C)(C)C2=O (centres undefined),-0.681% (inactive),–
CC(C)C[C@H](NC(=O)[C@@H](COC(C)(C)C)NC(=O)[C@H](Cc1ccc(O)cc1)NC(=O)[C@H](CO)NC(=O)[C@H](Cc1c[nH]c2ccccc12)NC(=O)[C@H](Cc1cnc[nH]1)NC(=O)[C@@H]1CCC(=O)N1)C(=O)N[C@@H](CCCN=C(N)N)C(=O)N1CCC[C@H]1C(=O)NNC(N)=O,–,inactive
